From ChEMBL document CHEMBL3988442, “University of Dundee, Small-Polar-MMV Screening Library” (2021)

How the values were obtained:
[1] = molecular target: T1, Aspartate--tRNA(Asp/Asn) ligase (Mycobacterium tuberculosis (strain ATCC 25618 / H37Rv)) (UniProt P9WFW3); assay: Assay for Asp RNA synthetase-1 from Mycobacterium tuberculosis; format: functional; set-up: scale not given: direction of the effect not stated beside the values; conditions: 30 µM; also: in the data most compounds retested in dose-response had high values
T1 sequence (whole entry): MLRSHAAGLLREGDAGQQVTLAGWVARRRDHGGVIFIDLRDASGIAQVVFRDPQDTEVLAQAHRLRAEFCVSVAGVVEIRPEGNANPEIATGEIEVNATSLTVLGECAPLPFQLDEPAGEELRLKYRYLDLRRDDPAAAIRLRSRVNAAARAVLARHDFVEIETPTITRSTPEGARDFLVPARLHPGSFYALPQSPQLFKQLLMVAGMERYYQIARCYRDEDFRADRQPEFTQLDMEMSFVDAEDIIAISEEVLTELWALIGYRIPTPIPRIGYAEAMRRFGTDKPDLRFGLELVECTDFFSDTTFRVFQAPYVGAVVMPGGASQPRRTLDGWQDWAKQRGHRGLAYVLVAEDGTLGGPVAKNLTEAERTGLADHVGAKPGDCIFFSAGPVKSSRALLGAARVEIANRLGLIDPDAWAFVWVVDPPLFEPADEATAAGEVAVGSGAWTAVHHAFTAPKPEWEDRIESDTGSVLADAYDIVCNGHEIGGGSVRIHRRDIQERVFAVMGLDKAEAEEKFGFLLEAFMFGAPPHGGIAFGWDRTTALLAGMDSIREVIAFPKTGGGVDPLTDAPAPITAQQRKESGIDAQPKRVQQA

[2] = molecular target: Shiga toxin 2 (Escherichia coli O157:H7) (UniProt P09385+P09386); assay: E. coli 0.157:H7 Shiga Toxin SOP - stx2 screening assay; format: functional; set-up: scale not given: direction of the effect not stated beside the values; conditions: 30 µM

SMILES | Percent Effect [1] [%] | Percent Effect [2] [%]
Cc1csc(C2CCCCN2C(=O)CN(C)C2CC2)n1 (configuration not stated) | -4.06 | -4.47
COC(=O)c1sccc1NC(=O)C1CCCN1C(=O)c1ccco1 (configuration not stated) | -0.808 | -12.3
CN(CCc1ccccc1)Cc1cc(C(=O)N2CCN(C)C(=O)C2)no1 | -2.28 | -18.1
CN(C)C(=O)Cc1nc(CN2CCOC(Cn3cccn3)C2)cs1 (configuration not stated) | -3.5 | -20.8
COc1ccc(CN2C[C@@H]3CCCO[C@@H]3[C@H](NS(C)(=O)=O)C2)cc1 | 5.42 | -24
Cn1c(C2CC2)nc2c1CCN(CC(=O)Nc1nncs1)C2 | 7.07 | -9.76
COc1ccc(CN2C[C@H]3CC[C@](O)(c4ccc(C)cn4)[C@H]3C2)c(F)c1 | 2.93 | 14.7
Cc1ccc(N2CC[C@H]3O[C@@H](C(=O)NCc4ccco4)CC[C@H]32)nn1 | 12.5 | -10.5
CCC(C)N(C)S(=O)(=O)c1ccc(CCNC(C)=O)s1 (configuration not stated) | 0.0557 | -17
Cc1nc(C)n(C2CCCN(C(=O)c3ccc4c(c3)COC4)C2)n1 (configuration not stated) | 0.699 | -16.5
CC(C)(C)c1ccc(C2(C(=O)NCCS(N)(=O)=O)CC2)cc1 | 13.3 | -15.1
Cc1cnn(C2CCCN(C(=O)c3cn4cccnc4n3)C2)c1 (configuration not stated) | -0.409 | 8.96
CC(C(=O)NCc1ccnc(Oc2ccc(F)cc2)c1)n1cncn1 (configuration not stated) | -5.88 | 6.33
CN1CCc2cc(C(CNS(=O)(=O)c3cccs3)N3CCCC3)ccc21 (configuration not stated) | -0.102 | -6.23
O=C(NCCN1CCCc2ccccc21)c1scnc1Cl | -4.16 | 0.202
CC1COCCN1Cc1nc(-c2cccc(Br)c2)no1 (configuration not stated) | 4.5 | 32
